TEAD-YAP inh: TEAD-YAP interaction inhibition, primary screen, TEAD-YAP interaction inhibitor project, luminescence, HEK-TIYL cells | TEAD-Gal4/YAP UAS-luciferase luminescence | inhibition, % at 9.12 µM | 640,000 tested, 1.4% active | AID 1259422, 2018; in the data active = inhibition above about 32%
FBW7 act: FBW7 E3 ligase activators, primary screen, biochemical, AlphaScreen, human; F-box/WD repeat-containing protein 7 (Homo sapiens), Q969H0; normalized activity (activation), % at 26.1 µM; AlphaScreen FBW7–phospho-cyclin E peptide binding, activator screen; 650,000 tested, 0.13% active; in the data active = normalized activity above about 1.9%;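 also: purified mutant Fbw7 with reduced substrate affinity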
MITF primary: MITF inhibitors, primary screen, biochemical, AlphaScreen, human; Microphthalmia-associated transcription factor (Homo sapiens), O75030; AlphaScreen MITF homodimerization, bead proximity signal; inhibition, % at 2.6 µM; 650,000 tested, 0.91% active; AID 1259374, 2018; in the data active = inhibition above about 50%
GPR151 activ: activators of human GPR151, primary screen, cell-based, PathHunter beta-arrestin, luminescence. PathHunter beta-arrestin GPR151 cells. activation, % at 11.2 µM. 650,000 tested, 1% active. AID 1508602, 2020; in the data active = activation above about 4.9%
Target sequence (Q8TDV0 whole entry, looked up): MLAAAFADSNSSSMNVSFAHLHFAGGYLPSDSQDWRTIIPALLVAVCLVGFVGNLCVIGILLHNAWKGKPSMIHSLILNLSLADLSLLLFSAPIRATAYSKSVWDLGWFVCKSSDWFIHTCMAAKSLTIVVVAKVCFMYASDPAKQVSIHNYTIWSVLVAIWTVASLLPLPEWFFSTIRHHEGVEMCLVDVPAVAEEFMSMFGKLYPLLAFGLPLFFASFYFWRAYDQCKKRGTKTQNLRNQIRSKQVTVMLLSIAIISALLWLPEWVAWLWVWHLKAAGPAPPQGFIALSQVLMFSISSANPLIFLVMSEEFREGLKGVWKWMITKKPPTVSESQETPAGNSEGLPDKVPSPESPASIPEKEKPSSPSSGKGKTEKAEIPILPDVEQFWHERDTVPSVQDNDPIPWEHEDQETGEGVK
GPR151 confirm: GPR151 activators, triplicate retest, confirmation, cell-based, PathHunter beta-arrestin, luminescence. 6,700 tested, under 10 active. GPR151 PathHunter beta-arrestin cells, 90 min; % of EA-reagent control over plate median. shares compounds with GPR151 activ. AID 1508609, 2020. activation, % at 11.2 µM;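 active = mean percent activation across replicates above the confirmation screen cutoff of 4.91%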
GPR119 ag: GPR119 activators in beta-arrestin cells, counter-screen for GPR151 activator project, cell-based, PathHunter beta-arrestin, luminescence, triplicate; shares compounds with GPR151 activ; 90 min; 0 = compound-well median, 100 = enzyme-acceptor control; activation, % at 11.2 µM; 6,700 tested, 0.3% active;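 active = mean percent activation in the counterscreen above 29.09%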;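 also: counterscreen on off-target GPR119 to flag nonselective hits from the GPR151 activator screen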
Large screens that a line does not name were inactive (follow-up assays come after a bar, where shown). The list is not random: actives were taken first. Their share in the collection is about 3.5%.

O=C1Cc2ccccc2N1c1ccccc1	GPR151 activ 9.9 | GPR151 confirm inactive | GPR119 ag inactive
COc1cccc(OC)c1OCC(O)CN1CCN(c2ccccn2)CC1 (stereo not given)	none
Cc1ccc(SCc2nc3ccc(Cl)cn3c2Cl)cc1	none
COc1ccc(CN2CCN(CCCc3ccccc3)C(CCO)C2)c(OC)c1 (stereo not given)	GPR151 activ 5.0 | GPR151 confirm inactive | GPR119 ag inactive
O=C(N/N=C/c1cccc([N+](=O)[O-])c1)c1cc(O)c(O)c(O)c1	GPR151 activ 5.7 | GPR151 confirm inactive | GPR119 ag inactive
[Zn+2].c1ccc2c(c1)-c1nc-2nc2[n-]c(nc3nc(nc4[n-]c(n1)c1ccccc41)-c1ccccc1-3)c1ccccc21	GPR151 activ 10.9 | GPR151 confirm inactive | GPR119 ag inactive
CCOC(=O)C1=C(C)N=c2s/c(=C/c3ccc(OC)cc3)c(=O)n2C1/C=C/c1ccccc1 (stereo not given)	none
CCCOC(=O)CN1C(=O)C2C3c4ccccc4C(c4ccccc43)C2C1=O (stereo not given)	GPR151 activ 5.0 | GPR151 confirm inactive | GPR119 ag inactive
Cc1ccc(C2c3c(-c4ccc(F)cc4)n[nH]c3C(=O)N2c2ccccc2)cc1 (stereo not given)	none
COc1ccc(NC(=O)c2sc3nc4c(cc3c2N)C(=O)CCC4)cc1	GPR151 activ 10.1 | GPR151 confirm inactive | GPR119 ag inactive
CC(=O)c1oc2ccc3c(C)cc(=O)oc3c2c1-c1ccccc1	none
O=C(O)c1ccc(Nn2c(=S)[nH]c3ccccc3c2=O)cc1	GPR151 activ 5.0 | GPR151 confirm inactive | GPR119 ag inactive
COC(=O)c1ccc(N2C(=O)c3ccc(NC(C)=O)cc3C2=O)cc1	GPR151 activ 11 | GPR151 confirm inactive | GPR119 ag inactive
O=C(Cc1cccs1)Nc1nnc(SCc2ccccc2)s1	GPR151 activ 5.1 | GPR151 confirm inactive | GPR119 ag inactive
COC(=O)CN1C(=O)S/C(=C/c2ccc(OCC(=O)O)cc2)C1=O	GPR151 activ 9.8 | GPR151 confirm inactive | GPR119 ag inactive
O=C(NNC(=O)c1ccccc1I)c1cccs1	GPR151 activ 5.8 | GPR151 confirm inactive | GPR119 ag inactive
COc1cccc(CN2CCN(Cc3ccc(F)cc3)C(CCO)C2)c1OC (stereo not given)	none
COC(=O)c1cc(OC)c(OC)cc1NC(=O)c1cc(Cl)ccc1Cl	GPR151 activ 6.3 | GPR151 confirm inactive | GPR119 ag inactive
Cc1ccc(CN2CCN(C(=O)c3csc(C)c3)CC2)cc1	none
CCC1SC2=NC(C)=C(C(=O)OCCOC)C(c3ccccc3[N+](=O)[O-])N2C1=O (stereo not given)	none
O=C(Nc1ccnc(-c2ccncc2)n1)C1CC1	none
O=S(=O)(Nc1ccc(Cl)cc1F)c1cnc[nH]1	GPR151 activ 11 | GPR151 confirm inactive | GPR119 ag inactive
CCCCNc1c(N2CCCC(C(=O)OCC)C2)c(=O)c1=O (stereo not given)	GPR151 activ 5.1 | GPR151 confirm inactive | GPR119 ag inactive
CCCCn1c(=NC(=O)C(C)(C)C)c(C(=O)OCC)cc2c(=O)n3ccccc3nc21	GPR151 activ 5.3 | GPR151 confirm inactive | GPR119 ag inactive
O=C(N/N=C/c1ccc([N+](=O)[O-])cc1)c1ccc(Br)cc1	GPR151 activ 7.8 | GPR151 confirm inactive | GPR119 ag inactive
COc1cc(NC(=O)NCc2cccs2)c2ncccc2c1	GPR151 activ 5.6 | GPR151 confirm inactive | GPR119 ag inactive
CCc1cc2c(cc3c(=O)n(CC(=O)NCC4CCCN4CC)nc(CC)n32)s1 (stereo not given)	none
CCCN(CCC)S(=O)(=O)c1ccc(C(=O)Nc2nc3c(OC)cccc3s2)cc1	GPR151 activ 6.6 | GPR151 confirm inactive | GPR119 ag inactive
NC(=O)c1ccccc1NC(=O)Nc1ccc(Cl)cc1	none
CCOC(=O)C1=C(C)N(C)C(SC)=NC1c1ccco1 (stereo not given)	GPR151 activ 6.4 | GPR151 confirm inactive | GPR119 ag inactive
Cc1nnc(NC(=O)CCCl)s1	none
O=C(Nc1cccc(OC(=O)c2cc(S(=O)(=O)N3CCCCC3)ccc2Cl)c1)c1ccco1	none
COc1ccc(N2C(=O)C(Cl)=C(Nc3ccccc3O)C2=O)cc1	none
O=C(c1ccccc1)N1CCN(CCCc2ccccc2)CC1	none
COc1cccc(C(=O)Nn2c(-c3ccc(Br)cc3)nc3ccccc3c2=O)c1	none
CC1SC(C)C(=O)N(CC(=O)Nc2ccc(Cl)c(Cl)c2)C1=O (stereo not given)	none
C/C(=C\c1nsc(Nc2ccccc2)n1)NCc1ccccc1	none
c1cc(-c2ccc3nc(-c4ccncc4)[nH]c3c2)ccn1	none
N#Cc1c(NC(=O)c2cc3nc(-c4cccs4)cc(C(F)(F)F)n3n2)sc2c1CCCCC2	none
O=C(Nc1nnc(S(=O)(=O)N2CCCCC2)s1)c1ccc(Cl)cc1	GPR151 activ 5.6 | GPR151 confirm inactive | GPR119 ag inactive
O=C(N/N=C/c1ccc(F)cc1)c1ccccc1[N+](=O)[O-]	GPR151 activ 7.0 | GPR151 confirm inactive | GPR119 ag inactive
CN(CCNC(=O)c1nc(-c2cccnc2)no1)C1CCCCC1	none
O=C(CSc1nc(=O)n(CCN2CCOCC2)c2c1CCC2)Nc1ccc(F)cc1F	none
Cc1ccc(N2C(=O)CC(NCCc3ccc(Cl)cc3)C2=O)cc1 (stereo not given)	GPR151 activ 6.4 | GPR151 confirm inactive | GPR119 ag inactive
COc1ccc(C(c2nnnn2C2CCCC2)N2CCN(C3CCCC3)CC2)cc1OC (stereo not given)	none
COc1ccc(CN2C(=O)C3C(C(=O)Nc4cccc(C)c4)C4C=CC3(O4)C2C(=O)NC2CCCCC2C)cc1 (stereo not given)	none
CCCS(=O)(=O)N1CC(=O)N(c2cccc(C)c2C)C(C)(C(=O)NC2CCCCC2)C1 (stereo not given)	none
OCCC1CCCCN1c1ccnc2c(-c3cccc4ccccc34)cnn12 (stereo not given)	none
COc1cc(C)c2c(c1)O/C(=C\c1ccc(OC)c(OC)c1OC)C2=O	GPR151 activ 7.5 | GPR151 confirm inactive | GPR119 ag inactive
O=C(O)c1cccc(COc2cccc(Cl)c2)c1	none
O=S(=O)(NCC1CCCO1)c1ccc(Br)cc1 (stereo not given)	none

Source: PubChem (The Scripps Research Institute Molecular Screening Center)
